Many of the other results were omitted from the sample, so hits are more common in it than they were.
Tb PYK inh: qHTS of Trypanosoma Brucei Inhibitors. 410,000 tested, 0.12% active. pyruvate kinase (Trypanosoma brucei), Q57TT1. TbPYK enzyme, Kinase-Glo Plus ATP luminescence, 45 min. Potency, µM (doses to about 76.8 µM), without a hit: at the top dose activity, negative = inhibition, hits mostly inhibitors. AID 624173, 2012; also: potency is read from the fitted curve at half-maximal effect; % is scaled to controls: 0 for no effect and ±100 for the full control effect; nearly all actives have a fitted effect of over 50% in size
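Quantitative HTS: titrated library compounds versus trypanosomal pyruvate kinase in TEA buffer (pH 7.2) containing KCl, MgCl2, BSA and Tween-20. Reactions were initiated with ADP, 130 uM final. Kinase-Glo Plus luminescence was read after 45 min at RT.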
Shiga inhibitor: A qHTS for Small Molecule Inhibitors of Shiga Toxin; AID 2315, 2010; Vero cells, Shiga toxin protein synthesis inhibition reporter; 290,000 tested, 9.2% active; inhibition, % at 38.7 µM; in the data active = inhibition mostly above about 28%, no sharp cut-off; inactive = mostly below about 43%; also: 0% is about no effect
Cycloheximide cs: Cycloheximide Counterscreen for Small Molecule Inhibitors of Shiga Toxin | cell reporter, cycloheximide protein synthesis inhibition counterscreen | 300,000 tested, 12% active | max response, %; in the data active = max response mostly above about 13%, no sharp cut-off; inactive = mostly below about 14%; also: read at 38.3 µM for the half of the compounds with a filed dose; 0% is about no effect
Sm TGR block: qHTS Assay for the Inhibitors of Schistosoma Mansoni Peroxiredoxins | Schistosoma mansoni thioredoxin glutathione reductase (TGR), Q962Y6 | 360,000 tested, 3% active | Potency, µM (highest dose often 114 µM), for inactives: top-dose activity change, negative = inhibition, most hits filed as inhibitors | purified TGR, DTNB reduction, TNB absorbance 405 nm; also: potency is read from the fitted curve at half-maximal effect; % is scaled to controls: 0 for no effect and ±100 for the full control effect; nearly all actives have a fitted effect of over 60% in size
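First, TGR (20 nM dispensed) and NADPH were mixed with compound. Second, a 15 min room-temperature incubation followed. Third, further NADPH and then DTNB were added to start the reaction. Finally, TNB absorbance was monitored kinetically.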
FBPA Giardia inh: qHTS Assay for Inhibitors of Fructose-1,6-bisphosphate Aldolase from Giardia Lamblia; A8B2U2; purified Giardia FBPA; Potency, µM (doses to about 59.6 µM), inactives show top-dose activity, negative = inhibition, actives largely listed as inhibitors; 290,000 tested, 0.71% active; also: potency is read from the fitted curve at half-maximal effect; % is scaled to controls: 0 for no effect and ±100 for the full control effect; nearly all actives have a fitted effect of over 55% in size
Target sequence (A8B2U2 whole entry, looked up): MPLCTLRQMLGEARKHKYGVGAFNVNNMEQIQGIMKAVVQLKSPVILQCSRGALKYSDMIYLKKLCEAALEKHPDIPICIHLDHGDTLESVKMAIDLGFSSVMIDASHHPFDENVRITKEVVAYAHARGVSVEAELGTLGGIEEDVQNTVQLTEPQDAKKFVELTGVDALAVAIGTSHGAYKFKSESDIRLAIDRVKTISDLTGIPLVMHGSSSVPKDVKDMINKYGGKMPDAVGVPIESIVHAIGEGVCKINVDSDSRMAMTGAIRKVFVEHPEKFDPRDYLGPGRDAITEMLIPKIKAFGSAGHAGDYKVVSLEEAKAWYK
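Giardia FBPA (40 nM reagent) was preincubated 10 min at RT with compound (up to 57.5 uM final), then substrate plus GAPDH/TPI/NAD/arsenate coupling system with diaphorase/resazurin was added; resorufin fluorescence (525/598 nm) was read after 20 min.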
LmPK inhibitor: qHTS Assay for Inhibitors of Leishmania Mexicana Pyruvate Kinase (LmPK); Q27686; AID 1721, 2009; Potency, µM (highest dose often 57.5 µM), inactives show at the highest dose activity change, negative = inhibition, usual class: inhibitors; 290,000 tested, 0.37% active; purified LmPK, Kinase-Glo ATP luminescence, 1 h; also: potency is read from the fitted curve at half-maximal effect; % is scaled to controls: 0 for no effect and ±100 for the full control effect
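Purified LmPK (0.1 nM) with 0.5 mM PEP and 0.1 mM ADP in imidazole buffer pH 7.2 with MgCl2/KCl, 1 h at room temperature. ATP formed was read by luciferase luminescence and normalized to no-enzyme and uninhibited controls.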
Starred values were filed as active, the others as inactive; ? = inconclusive; . = not tested or not shown; [ ] = another dose, or the depositor's remark. Unless noted, calls follow the shape of the dose curve; as a rule, active = well fitted curve in the direction sought with a large enough effect; inconclusive = small, poorly fitted or top-dose-only effect, or another doubt; inactive = no such curve, though single readings can be large; an effect the other way counts as inactive or inconclusive.

SMILES | Tb PYK inh | Shiga inhibitor | Cycloheximide cs | Sm TGR block | FBPA Giardia inh | LmPK inhibitor
O=C(NCC(=O)N(Cc1ccco1)C(C(=O)NC1CCCC1)c1ccncc1)c1cccs1 (stereo not drawn) | 4% | -11 | -2 | 35µM* | -1% | -7%
O=C1/C(=C\c2ccc(O)c(O)c2)Oc2cc(O)ccc21 | . | 19 | 7 | . | -19% | .
O=C(/C=C/c1ccc(Cl)cc1Cl)N1CCN(c2ccccc2[N+](=O)[O-])CC1 | 0% | 18 | 9 | -1% | -16% | 2%
CN(C)C(=O)c1nc2ccccc2s1 | 5% | 74* | 28* | -1% | 8% | 0%
CCN1C(=O)[C@H]2[C@@H](c3ccc(-c4ccc(F)cc4)c(OC)c3)N3CCC[C@@]3(C(=O)OC)[C@H]2C1=O | -4% | . | . | ? | . | .
CNC(=O)CSc1nnc(-c2ccc3c(c2)OCO3)n1C | 1% | -7 | 8 | -5%[57.1 µM] | 2% | -3%
CN(C)c1nc(C=C(C#N)C#N)c(Cl)n1-c1ccc(F)cc1 | -3% | 6 | 24* | 1.8µM* | -4% | 11%
Cc1nccc(-c2cccc(N/N=C(\C#N)C(=O)c3ccccc3)c2)n1 | 1% | -8 | -3 | 3% | -3% | -1%
CC(C)(C)CC(=O)NC(=S)Nc1ccccc1C(F)(F)F | -4% | -16 | 1 | -7% | -6% | 4%
COc1ccc(C(=O)/C=C/C(=O)N(Cc2ccccc2OC)C(C(=O)NC2CCCCC2)c2ccncc2)c(O)c1 (stereo not drawn) | -14% | -14 | -3 | -12% | -4% | -2%
Nc1c(-c2cccc(Cl)c2)cnn1-c1cccc(C(F)(F)F)c1 | 4% | 58* | 31* | 9% | -6% | 1%
Cc1cccc(-c2oc3ccccc3c2C#CCCO)c1 | 4% | 10 | 1 | 16µM* | -4% | 5%
CC(NC(=O)c1cc2ccccc2oc1=O)c1ccccc1 (stereo not drawn) | 1% | 47* | 20* | -6% | 1% | -3%
Cc1ccccc1-c1cc2nc(Nc3ccc(F)cc3)n(C)c(=O)c2s1 | -10% | . | . | . | . | .
CCC(CC)c1nnc(NC(=O)C2COc3ccccc3O2)s1 (stereo not drawn) | 3% | 67* | 36* | 7% | 5% | -3%
Cc1c(C(c2ccccc2)c2c(C)n(C)n(-c3ccccc3)c2=O)c(=O)n(-c2ccccc2)n1C | -9% | -5 | -1 | -16% | 1% | -6%
CNC(=O)NC(=O)C(C)OC(=O)c1c2c(nc3ccccc13)/C(=C/c1cccs1)CC2 (stereo not drawn) | -11% | 23* | 32* | -5% | -9% | -1%
N#Cc1ccccc1Cn1cc(C(=O)c2ccco2)c2ccccc21 | 2% | 23* | 47* | -1% | 1% | 0%
CC(C)C1=NN(C(=O)c2ccccc2)C(O)(C(C)(C)C)C1 (stereo not drawn) | -3% | 21 | 29* | 3% | 9% | 0%
COc1cccc(NC(=O)CN2C(=O)NC(C)(c3ccc(C)cc3)C2=O)c1 (stereo not drawn) | -1% | 28 | 2 | 5% | -9% | 4%
CCOC(=O)CNC(=O)N1CCCC(Cc2ccccc2)(C(=O)OCC)C1 (stereo not drawn) | 1% | . | . | . | . | .
O=C(/C=C/c1ccccc1)N1CCC(c2ccccc2)C1 (stereo not drawn) | -7% | 74* | 59* | -10% | -1% | -4%
O=C(N/N=C/c1cccnc1)c1ccc(NC(=O)c2ccccc2Cl)cc1 | -1% | 35 | 1 | -11% | 6% | -5%
CCOc1ccc2nc(SCC#N)c(C#N)cc2c1 | -5% | 24 | 22* | -2% | -5% | 0%
CC(=O)c1ccc(S(=O)(=O)NCCC(=O)OCC(=O)N2CCCC2=O)cc1 | -2% | . | . | -8% | . | .
SMILES | Tb PYK inh | Shiga inhibitor | Cycloheximide cs | Sm TGR block | FBPA Giardia inh | LmPK inhibitor
N#C/C(=C\Nc1ccc2c(c1)OCCO2)c1nc2ccccc2[nH]1 | 8% | 83 | 60* | 6% | -23% | -1%
CCC(=O)N1CCc2cc(Br)cc(S(=O)(=O)N3CCC(C(=O)Nc4cccc(C)c4)CC3)c21 | 4% | . | . | 0% | . | .
COc1ccc(/C=C/c2ccncc2)cc1OC | -4% | 57* | 28* | -7% | 0% | -21%
CCCCNC(=O)c1cc([N+](=O)[O-])[nH]n1 | 6% | -12 | 4 | -9% | -10% | 3%
O=C(Nc1ccccc1)c1ccc(=O)[nH]n1 | 2% | -2 | -3 | -18% | 13% | 2%
CS(=O)(=O)c1ccccc1C(=O)Nc1ccc(-c2nc3ccccc3[nH]2)cc1 | 0% | 42* | 19* | -2% | 1% | 1%
COc1ccc(-c2csc(NC(=O)CSc3n[nH]c(C)n3)n2)cc1 | 0% | 108* | 31* | -10% | -11% | 3%
CCOc1ccc(CN(C(=O)c2ccccn2)c2ccc(OC)c(Cl)c2)cc1 | 1% | 64* | 31 | -5% | 2% | 8%
COc1ccc(NC(=O)N2c3ccccc3C(C)=CC2(C)C)cc1 | -3% | 38* | 20* | -2% | -2% | 0%
CC(NC(=O)CCc1nnc(CCCc2ccccc2)o1)c1ccccc1 (stereo not drawn) | -7% | 94* | 29* | -11%[57.1 µM] | 2% | -5%
COc1ccc(/C=C2/SC(c3ccc(C)cc3)=NC2=O)cc1OC | ? | -3 | 7 | -36% | ? | ?
Cc1ccc(S(=O)(=O)N2CCN(C(=O)c3ccccc3Cc3ccccc3)CC2)c(C)c1 | 1% | -4 | -2 | 5% | -3% | 3%
CSc1ccc(-c2nc3ncccn3c2Nc2ccc(C)c(C)c2)cc1 | -5% | . | . | -8% | . | .
C=CCc1cccc(CNc2nc3ccccc3n2CC)c1O | -2% | -9 | -1 | 2% | -6% | -1%
COCCCN1C(=O)c2ccc(C(=O)OCC(=O)N3CCN(c4ccccc4)CC3)cc2C1=O | -2% | . | . | 5% | . | .
O=C1C(Cl)=C(NC2CCc3ccccc32)C(=O)c2ncccc21 (stereo not drawn) | . | . | . | . | -27% | .
Cc1ccccc1-c1cc(-n2ccnc2)ncn1 | . | . | . | . | -11% | .
Cc1cccc(C(=O)NNC(=O)c2ccccc2C)c1 | 2% | 24 | 14 | . | 7% | -6%
Cc1ccc2c(c1)NC(=O)c1cccnc1N2 | -9% | 97 | 51* | 0% | 0% | -24%
NC(=O)c1cc(-c2csc(-c3cccnc3)n2)ccc1O | -8% | 61* | 15 | -13% | -8% | -3%
C/C(=N\NC(=O)C1CCCC1)c1ccc(C(C)C)cc1 | 0% | 52* | 24* | 0% | . | -2%
CCn1c(SCC(=O)NCc2ccco2)nc2ccccc2c1=O | -1% | -5 | -2 | 45µM* | 1% | 9%

Screens (PubChem)
